Compound activity deposited in PubChem BioAssay by Broad Institute.
Tg IFNy HTS = T. gondii growth inhibition with IFN-gamma, primary screen, cell-based; Toxoplasma gondii growth in IFN-gamma-treated host cells; hits give low values; activity change, negative = inhibition, % (test concentration not listed); actives 3.8% (n = 69,000); in the data active means activity change below about -70%, passing the limit was not always enough;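 further: host cells are HeLa cells infected with Toxoplasma gondii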
* marks the source's active call; other numbers are inactive results; i = inactive. This is one part of a sample in which hits are shown more often than they occur.

SMILES	Tg IFNy HTS
O=S(=O)(Cc1noc(-c2ccsc2)n1)c1ccccn1	11
O=C(Cn1nc2n(c1=O)-c1ccccc1C1=NCCCN12)NCc1ccccc1	-35
O=C(NCCc1csc2c1CCCC2)c1cn(CC2CCCNC2)nn1 (configuration not stated)	-78*
O=C(Nc1ncc(SCCN2CCCC2)s1)[C@]1(c2ccc(S(=O)(=O)C3CC3)cc2)C[C@H]1C1CCCCC1	-73*
CC(=O)N1CCC(NCCCn2ccc3ccccc32)CC1	-2
CN(C)c1nc(N2CCCC2)nc2c1CCN(S(C)(=O)=O)CC2	6
COCCCN1CC2(CCCCN2C(=O)c2cccs2)CC1=O (configuration not stated)	2
O=C(O)C(c1ccccc1)n1cccc1 (configuration not stated)	11
CC(C)(C)NC1=NCCNC12CCN(S(=O)(=O)c1ccc3c(c1)CCCC3)CC2	3
Cc1ccccc1-c1noc(CCC(=O)N(C)Cc2n[nH]c3c2CCCC3)n1	-6
COCCN1C(=O)CCC12CCC(NCc1nccs1)CC2 (configuration not stated)	-16
CCOc1ccc(CNC(=O)c2ccc(-c3nc(CN4CCc5ccccc54)c(C)o3)cc2)cc1	10
COCCC(=O)c1ccn(-c2ccc3ccc(-c4cnn(C)c4)cn23)n1	-12
COc1cc(N2CCO[C@H]3[C@@H](Oc4ccccn4)CC[C@H]32)ncn1	-2
O=C(c1ccc2ncnc(N3CCCC3)c2c1)N1CCCC1	-38
Cc1nccc(NCc2cncc3c2CCN(S(C)(=O)=O)C3)n1	106
Cn1ccc2c(-c3cc(N4CCCCC4)ncn3)ccnc21	24
Cc1nc([C@H]2C[C@H]3CCN(C(=O)Cc4ccc(F)cc4)C[C@@H]3O2)n[nH]1	-38
O=C(CC1N=C2c3ccccc3N=C(SCc3ccccc3Cl)N2C1=O)NCc1ccc2c(c1)OCO2 (configuration not stated)	20
CCOC(=O)c1ccc(NC(=O)CN2CCC3(CC2)N=C(c2ccccc2)C(=O)N3)cc1	-24
Cc1ccc(CCNC(=O)c2nc(N3CCOCC3)c3ccccc3n2)cc1	-84*
COc1cccc2c1C(=O)c1c(O)c3c(c(O)c1C2=O)C[C@@](O)(C(=O)CO)C[C@@H]3OC1C[C@H](N)[C@H](O)[C@H](C)O1 (some centres not stated)	-90*
CN1CCN(C(=O)c2ccnc(N3CC(c4ccccn4)C3)c2)CC1	-1
COCCN(C)CC1COC2(CCCN(C(=O)c3ccc4ccccc4n3)C2)C1 (configuration not stated)	1
CCOc1cccc(C2c3[nH]c4ccccc4c3CCN2C(=O)c2ccc(F)cc2)c1 (configuration not stated)	-98*
SMILES	Tg IFNy HTS
Cc1cc(NC(=O)CNCc2noc(C3CCCO3)n2)ccc1Cl (configuration not stated)	3
COc1cc2nccc(Oc3ccc(NC(=O)C4(C(=O)Nc5ccc(F)cc5)CC4)cc3)c2cc1OC	-91*
Cc1cccc(C)c1-n1nnnc1-c1cnccc1C(F)(F)F	26
CCOc1ccc(-c2nc3c(s2)CN(C(=O)Nc2cc(C)ccc2C)CC3)cc1	-112*
O=C(c1cc2ccccc2[nH]1)N1CCC(c2[nH]ncc2Cc2ccccc2)CC1	-12
Cc1nc(SCCNC(=O)[C@H]2CCCO2)n[nH]1	2
O=C(c1ccc(CO)o1)N1CCCCC1CCc1cccc(O)c1 (configuration not stated)	-1
O=C1N(Cc2ccccn2)C(=O)C2(CCN(C3Cc4ccccc4C3)CC2)N1Cc1ccccc1	12
C[C@@H]1CN([C@@H](C)CO)C(=O)c2cc(NC(=O)Nc3ccc4c(c3)OCO4)ccc2O[C@@H](C)CCCCO[C@H]1CN(C)S(=O)(=O)c1ccccc1	106
CCNC(=O)c1nc(Nc2ccc(CC)cc2)c2ccccc2n1	-49
C=CCO[C@H]1CN(S(=O)(=O)c2cn(C)cn2)[C@H]2COC[C@@H]12	44
CC(C)c1cc(C(=O)N2CCCC(CO)(CCc3ccccc3)C2)n[nH]1 (configuration not stated)	-7
Cc1ccc(NC(=O)N2CCC(c3nc(C(=O)N4CCOCC4)c(C)o3)CC2)cc1	-11
Cc1nc(N2CCCC2)nc2c1CCN(c1ncc(F)cn1)CC2	-86*
COc1ccc(-c2nc(Cn3ccn4nc(-c5ccc(OC)c(OC)c5)cc4c3=O)c(C)o2)cc1	-35
COc1ccc(C(=O)N2CCc3c([nH]c4ccccc34)C2c2ccc(Cl)cc2)cc1OC (configuration not stated)	12
O=C(c1ccccc1F)N1CCc2c([nH]c3ccccc23)C1c1ccc(F)cc1 (configuration not stated)	281
CCC(=O)NCc1cccc(-c2ccc(OC)cc2OC)c1	-1
O=S(=O)(Nc1ccccc1N1CCOCC1)c1cc(Cl)sc1Cl	-85*
Cc1oc(-c2cccc(Cl)c2)nc1CN(c1ccccc1)S(=O)(=O)c1cccs1	-38
Fc1ccc(Nc2nc(SCc3ccc(Cl)cc3)nc3ccccc23)cc1F	-21
CCOc1cccc(NC(=O)c2nc(C)oc2C(F)(F)F)c1	5
O=C(Nc1ccc(Cl)cc1)Nc1ccno1	-11
COc1ccc(-c2nc(C)c(CCNC(=O)c3cccs3)s2)cc1	i
Cc1cc(C(=O)CSc2nnc(N)s2)c(C)n1-c1ccc(F)cc1	30
